D3 antag: qHTS of D3 Dopamine Receptor Antagonist: qHTS | D(3) dopamine receptor (Homo sapiens), P35462 | D3R cells, DiscoveRx beta-arrestin luminescence, antagonist mode; active compounds read low | max response, negative = inhibition, % | actives 2.5% (n = 360,000) | AID 652054, 2013; in the data active = max response below about -50%; inconclusive = no clear call, values can overlap the other calls; note: % is set by controls: 0 for no effect and ±100 for the full control effect
Target sequence (P35462 whole entry, looked up): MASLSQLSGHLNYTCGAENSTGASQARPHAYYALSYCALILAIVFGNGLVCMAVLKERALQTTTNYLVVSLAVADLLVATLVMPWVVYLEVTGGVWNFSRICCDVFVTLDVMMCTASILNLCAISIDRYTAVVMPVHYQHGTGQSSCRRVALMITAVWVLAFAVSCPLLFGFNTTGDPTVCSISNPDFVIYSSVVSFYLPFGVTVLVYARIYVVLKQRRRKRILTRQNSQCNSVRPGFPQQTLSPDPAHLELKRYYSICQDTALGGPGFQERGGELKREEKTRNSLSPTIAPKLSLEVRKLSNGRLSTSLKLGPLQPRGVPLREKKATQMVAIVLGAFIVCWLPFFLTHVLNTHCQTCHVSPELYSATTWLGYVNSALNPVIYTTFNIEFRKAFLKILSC
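Cells expressing the human receptor were seeded at 1500 cells/well, incubated overnight at 37 degrees C in 5% CO2, then exposed to library compounds with dopamine controls for 90 minutes at 37 degrees C before luminescent detection.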
D3 ag: qHTS of D3 Dopamine Receptor Agonist: qHTS. D3R DiscoveRx beta-arrestin cells, luminescence, 90 min. actives 0.58% (n = 410,000). max activation, %. D(3) dopamine receptor (Homo sapiens), P35462; in the data active = max activation above about 30%; note: 0% is about no effect
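Agonist mode: compounds and dopamine controls were applied to plated cells for 90 min at 37 degrees C after an overnight attachment at 1500 cells/well. Luminescent read-out followed 30 - 60 minutes at room temperature with DiscoveRx detection reagent.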
TDP1 cell CPT: qHTS for Inhibitors of human tyrosyl-DNA phosphodiesterase 1 (TDP1): qHTS in cells in presence of CPT. actives 12% (n = 420,000). AID 686979, 2013. Potency, µM (series often up to 46.2 µM), for inactives: top-dose activity change, negative = growth inhibition, usual class: inhibitors. chicken DT40 Tdp1-/-;hTDP1 cells + 20 nM CPT, ATP luminescence, 48 h; note: potency is the fitted concentration of half-maximal effect; % is set by controls: 0 for no effect and ±100 for the full control effect; nearly all actives have a fitted effect of over 55% in size
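Chicken DT40 Tdp1-/- cells stably complemented with human TDP1 were seeded at 400 cells/well in medium containing 20 nM camptothecin, exposed to pin-transferred compounds, and grown at 37 °C for at least 48 hr. Viability was read as ATP luminescence.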
IL1B secr inh: qHTS for Inhibitors of Inflammasome Signaling: IL-1-beta AlphaLISA Primary Screen | AID 743279, 2014 | THP-1 LPS/ATP IL-1B secretion, AlphaLISA, 16 h; active compounds read low | actives 4.7% (n = 360,000) | activity change, % at 57.5 µM; in the data active = activity change below about -50%; inconclusive = mostly about -30% to -49%; note: % is set by controls: 0 for no effect and ±100 for the full control effect
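THP-1 cells pretreated 1 hr with compounds (up to 57.5 uM final), then stimulated with LPS (250 ng/mL final) plus ATP (1.25 mM final); secreted IL-1B measured by AlphaLISA after 16 hr, decreased signal indicating inhibition.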
DT40 TDP1 no CPT: qHTS for Inhibitors of human tyrosyl-DNA phosphodiesterase 1 (TDP1): qHTS in cells in absence of CPT | actives 15% (n = 420,000) | Potency, µM (series often up to 46.2 µM), for inactives: at the highest dose activity change, negative = growth inhibition, most hits filed as inhibitors | DT40 Tdp1-/- hTDP1 cells, no CPT, ATP luminescence, 48 h; note: potency is the fitted concentration of half-maximal effect; % is set by controls: 0 for no effect and ±100 for the full control effect; nearly all actives have a fitted effect of over 55% in size
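A cellular qHTS used chicken DT40 cells lacking endogenous Tdp1 but carrying stably transfected human TDP1. Compounds were applied without camptothecin, and cell growth kinetics were judged by ATP-dependent luminescence after ≥48 hr.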
ClpP mod: qHTS Assay for Activators of ClpP. AID 651965, 2013. purified B. subtilis ClpP, FRET peptide cleavage, 20 min. Potency, µM (doses to about 57.5 µM), for the others: at the highest dose activity change, negative = active. actives 1.9% (n = 340,000); active = well fitted falling curve with a large enough effect; inconclusive = small, poorly fitted or top-dose-only effect; inactive = no such curve, though single readings can be large or run the other way; note: potency is the fitted concentration of half-maximal effect; the source files actives as falling curves though it sought activators and does not explain the sign; nearly all actives have a fitted effect of over 65% in size
Target sequence (P80244 whole entry, looked up): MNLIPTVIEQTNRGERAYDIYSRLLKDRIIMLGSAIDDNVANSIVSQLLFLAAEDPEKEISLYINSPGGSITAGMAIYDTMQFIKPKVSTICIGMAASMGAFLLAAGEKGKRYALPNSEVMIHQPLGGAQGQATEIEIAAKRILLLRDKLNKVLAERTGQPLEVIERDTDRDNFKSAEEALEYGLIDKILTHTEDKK
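ClpP 10 microg/mL final, pH 8 Tris/KCl buffer with BSA, glycerol, Tween-20; compound pinned in; FRET-FV substrate; RT 20 min; Ex320/Em430; ΔFRET vs ADEP 5.8 microM, DMSO, no enzyme.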
Active calls of the source: *; ? = inconclusive; nt = no result given; [ ] = remark or other dose. An excerpt weighted towards active compounds, which were near 21% of everything screened. Unless noted, calls come from the whole dose curve; as a rule, active = well fitted inhibition curve with a large enough effect; inconclusive = small, poorly fitted or top-dose-only effect; inactive = flat fitted curve, though single readings scatter.

SMILES	D3 antag	D3 ag	TDP1 cell CPT	IL1B secr inh	DT40 TDP1 no CPT	ClpP mod
O=C(c1ccc2ccccc2c1O)N1CCCCC1	21	7	?	15	?	-22%
COc1ccc([C@H]2Cc3cc(O)cc(O)c3C(=O)O2)cc1O	-13	15	0%	38	-22%	-6%
COc1ccc(NC(=O)c2oc3ccccc3c2NC(=O)c2cc(=O)c3c(C)cc(C)cc3o2)cc1	nt	4	?	nt	2.9µM*	0%
CCN(CC)c1ccc(C(=O)OCC(=O)Nc2ncccn2)cc1	-18	1	3%	1	-2%	nt
CCCNC(=O)C(Cc1cccc(C#N)c1)NC(=O)c1ccc(C#N)cc1 (configuration not stated)	-7	90*	?	-12	-17%	-2%
COc1cc(NC(=O)CCc2c(C)nc3c4c(C)cc(C)nc4nn3c2C)cc(OC)c1	nt	-6	?	nt	?	-12%
COc1cccc(-c2nc3cc4c(cc3cc2CN(C(=O)c2cc(C)nn2C)C2CC2)CCC4)c1OC	nt	nt	4.1µM*	nt	16µM*	nt
O=C(c1cccc(-n2cccc2)c1)N1CCN(S(=O)(=O)c2ccccc2)CC1	7	7	21%	22	?	nt
CCC(Cc1ccccc1)NC(=O)c1csc2c1CCCCC2 (configuration not stated)	nt	-13	13µM*	nt	?	-1%
O=C(O)C1CCCCC1C(=O)Nc1ccccc1Nc1ccccc1 (configuration not stated)	-15	-3	?	-16	?	25µM*
N=c1c[n+](N2CCOCC2)[n-]o1	-107*	-11	-20%	6	-14%	0%
CCOC(=O)c1[nH]c(C)c(CCC(=O)Nc2cc(C)ccc2OC)c1C	nt	4	-28%	nt	?	-11%
O=C(Nc1ccccc1)C1Cc2c(-c3ccc4c(c3)OCO4)ccnc2O1 (configuration not stated)	-9	-1	?	?	?	5%
CCCCCCCC/C=C\CCCCCCCC(=O)N[C@@H](CO)Cc1ccc(O)cc1	nt	nt	12µM*	nt	11µM*	nt
O=C(O)/C(=C/c1ccc(Cl)c([N+](=O)[O-])c1)c1ccc(S(=O)(=O)N2CCCCC2)s1	4	0	11%	-5	-17%	nt
O=[N+]([O-])c1ccc2c3n([n+]([O-])c2c1)CCN=C3c1ccc(Cl)cc1	-10	2	9.2µM*	-14	15µM*	-3%
COc1ccc(-c2csc(NC(=O)CSc3nc4ccccc4c(=O)[nH]3)n2)cc1	8	15	?	64	?	nt
NS(=O)(=O)c1cc(C(=O)NC2CCSc3ccccc32)ccc1Cl (configuration not stated)	6	5	10%	-14	-20%	nt
COc1cccc(C#Cc2cnc3c(c2)C(=O)N([C@@H](C)CO)C[C@H](C)[C@H](CN(C)C(=O)C2CCC2)O3)c1	-12	-5	?	-24	13µM*	?
Cc1ccc(CNC(=O)CCCn2c(=O)c3ccccc3n(Cc3ccccc3Cl)c2=O)cc1	nt	-1	-16%	nt	?	-6%
O=C(c1sccc1-c1ccccc1)N1CCN(S(=O)(=O)c2ccccc2)CC1	11	2	?	6	23µM*	1%
O=C(Nc1ccc(F)cc1F)N1CCN(CCc2ccccc2)CC1	43	-6	-4%	5	-5%	nt
COC(=O)c1ccc(Cn2ccc(=O)[nH]c2=O)cc1	-8	0	-6%	-4	-9%	14µM*
COc1cc(C(C)=O)ccc1OCC(=O)Nc1ccccc1N1CCCC1	17	4	?	-21	?	-2%
O=c1c(CCc2ccccc2)nc2cnc(N3CCOCC3)nc2n1C[C@H]1CCCO1	nt	nt	?	nt	13%	nt
SMILES	D3 antag	D3 ag	TDP1 cell CPT	IL1B secr inh	DT40 TDP1 no CPT	ClpP mod
Cc1noc(C)c1S(=O)(=O)Nc1ccc(C(=O)N2CCN(c3ccc(Cl)cc3)CC2)cc1	27	4	?	-4	16µM*	0%
Cc1ccc(CNc2nc(CN3CCNC(=O)C3)nc3ccccc23)o1	nt	nt	?	nt	-22%	nt
Cc1ccc(Cn2ccnc2SCC(=O)Nc2ccc3c(c2)OCO3)cc1	nt	-3	12%	nt	-26%	0%
CCC1=NN(C(=O)C(=O)Nc2ccc(OC)cc2)C(O)(C(F)(F)F)C1 (configuration not stated)	-159*	-36	-14%	0	-2%	-2%
C[C@@H]1CC[C@@]2(OC1)O[C@H]1C[C@H]3[C@@H]4CC[C@H]5C[C@@H](O)CC[C@]5(C)[C@H]4CC(=O)[C@]3(C)[C@H]1[C@@H]2C	nt	-6	17%[21.1 µM]	nt	-10%[21.1 µM]	nt
CC(C)N(c1ccc(C=O)cc1)C(C)C	nt	nt	-29%	nt	-2%	-2%
Cn1c(N)c(C(=O)COC(=O)c2cc(C3CC3)nc3ccccc23)c(=O)n(Cc2ccccc2)c1=O	3	36*	-27%	2	-25%	-19%
O=C(c1ccc(Cn2cc(Br)cn2)o1)n1cccn1	-52*	-2	-12%	-12	-14%	1%
CCc1ccccc1Nc1cc(C(=O)NCc2ccc(C)cc2)c2ccccc2n1	nt	-8	21µM*	nt	?	?
O=C(CCN1CCN(c2ccccc2)CC1)Nc1ccccc1F	?	34*	3%	-17	-5%	0%
COc1ccc(C(=O)Nc2nc3ccccc3[nH]2)cc1	4	-10	16µM*	-1	23µM*	nt
COc1cc(/C=N/NC(=O)c2cccnc2)ccc1OS(=O)(=O)c1ccc(F)cc1	18	3	?	27	21µM*	-1%
O=C(NCc1ccccc1)C(=O)NCC(c1cccs1)S(=O)(=O)c1cccs1 (configuration not stated)	nt	3	-26%	nt	-26%	-2%
O=C(C1=C[C@H](c2csc3ccccc23)C[C@H](OCc2ccc(CO)cc2)O1)N1CCCCCCC1	?	-24	?	-20	21µM*	-2%
O=C(CN1CCOCC1)Nc1nc(-c2ccc(Cl)cc2)cs1	13	11	16µM*	?	21µM*	nt
CC(C)c1cc(-c2nc(-c3ccc(Cl)cc3)no2)n[nH]1	nt	1	21µM*	nt	21µM*	-2%

Source: PubChem BioAssay
